# ± gives the standard deviation.
# System: EfPiwi piRISC loaded with L1MC piRNA (26 nt)
# Assay: pre-steady-state target cleavage rate (min^-1); auxiliary factor: 500 nM Ephydatia muelleri Gtsf1; guide: L1MC piRNA 5'p-UAACUAAAUACUAUGCAAGCUGUAGG; MIWI and MILI are mouse PIWI proteins and EfPiwi is from a freshwater sponge; tags in brackets are library labels; higher = faster piRNA-guided slicing of the target
# In short: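 The pre-steady-state cleavage rate was obtained by Cleave-'n-Seq with a burst-and-steady-state fit. A transcribed, DNA-blocked target RNA library (0.1 nM) was mixed with 1 nM active affinity-purified piRISC carrying one synthetic guide, with or without 500 nM GTSF1 partner protein, in HEPES–potassium acetate buffer at 33 °C for 0–8 or 0–960 min. Uncleaved targets were sequenced and normalised to depth and to weakly complementary targets, with three trials pooled and k3 capped at 0.0001 min^-1.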
row,Sequence,pre-steady-state target cleavage rate
1,UCCUGGUACAGCUUGCAUAGUAUUAAGAUA,0.0058 ± 0.0028
2,UCCUCCUACAGCUUCCAUAGUAUUUAGAAA,0.00369 ± 0.0018
3,UCCUGGAUGUCGUUGGUAAGUAUUUAGUUA,< 0.0001
4,UCCUGCUACAGCUUGGAUAGUAUUUACAAA,0.00306 ± 0.0026
5,UCCUGCUACAGCUUGCAUAGUAUUCAGUUA,0.00508 ± 0.0017
6,UCCUGCAAGAGCUUGCAUAGUAUUUAGUUA,0.0267 ± 0.0065
7,UCCUCCUACAGCUUGCAUAGUAAUUUGUUA,0.00652 ± 0.0028
8,UCCUGCUACAGCUUGCAUAGUAUUUAGUGA,0.00567 ± 0.0019
9,UCCUCCUUCUGCUUGCAUAGUAUUUAGUUA,0.11 ± 0.028
10,UCCUGGAUGAGCUUGCAUAGUAUUUUCUAA,0.00391 ± 0.0026
11,UCCUGGAUGUCGAACGUAAGGAUUUAGUUA,< 0.0001
12,UCCUGGAUCAGCUUGCGAUAGUAUUUAGUUA,0.00281 ± 0.0027
13,UCCUGCUACUGGUUGCAUAGUAUUUAGUUA,0.0113 ± 0.0035
14,UCCUGGAUGUGCUUGCAUAGUAUUGUAGUUA,0.00579 ± 0.0041
15,UCCUGGAUGACCAUGCAUAGUAUUUAGUUA,0.00488 ± 0.0028
16,UCCUGGUACAGCUUGGAUAGUAUUUAGAAA,0.00277 ± 0.0022
17,UCCUGCUACAGCUUGCAAAGUAAUUAGUUA,0.00362 ± 0.0019
18,UCCUGCUACAGCUUGCUAGUAUUUAGUUA,0.00473 ± 0.0031
19,UCCUGGAUGUCGAACGUAUGUAUUUAGAUUA,< 0.0001
20,UCCUCCUUGUGCUUGCAUAGUAUUUACAAA,0.00376 ± 0.0032

row,Sequence,pre-steady-state target cleavage rate
1,UCCUGGAUGAGCUUUGCAUAGUAUUUAGUUA,0.0107 ± 0.0037
2,UCCUGCUACAGCUUCGCAUAGUAUUUAGUUA,0.0225 ± 0.0071
3,UCCUGGAUGAGCUUGCAUAGUUUUUAGAAA,0.00315 ± 0.0019
4,UCCUGGAUGUCGAACCAGAGUAUUUAGUUA,< 0.0001
5,UCCUGCUACAGCUUGCAUAGUAUAAUGUAA,0.00248 ± 0.002
6,UCCUCCUACAGCUUUCAUAGUAUUUAGUUA,0.00691 ± 0.0022
7,UCCUCCUACAGCUUCCAUAGUAUUUAGAUA,0.00393 ± 0.0021
8,UCCUGGAUGAGCUUGCAUACUAUUUAGUUA,0.00682 ± 0.0019
9,UCCUCCUACAGCAUGCAUAGUAUAUAGUUA,0.00519 ± 0.0032
10,UCCUGGAUCAGCUUGCAUAGUAUUUAGUUUA,0.0394 ± 0.011
11,UCCUGCUACAGCUUGCAUAGUAUUUUGUAA,0.00356 ± 0.0022
12,UCCUGGAUCACGUUGCAUAGUAUUUAGUUA,0.0686 ± 0.017
13,UCCUGCUACAGCUUGGAUAGUAUUUUCAAA,0.00307 ± 0.0018
14,UCCUGGAUGUGCUUGCAUACUAUUUAGAUA,0.00202 ± 0.0015
15,UCCUGGAUGUCGUAGCAUAGUAUUUAGUUA,0.00385 ± 0.0025
16,UCCUGGAUGUCGAACCAUAGUAAUUAGUUA,< 0.0001
17,UCCUCCUACAGCAUGCAUAGUAAUUAGUUA,0.0115 ± 0.0038
18,UCCUGGAUGAGUCUUGCAUAGUAUUUAGUUA,0.00527 ± 0.0024
19,UCCUGGAUGUCGUUGCAUAGAUAAAUCAAA [g11:g18:cont:t1A],< 0.0001
20,UCCUCCUACAGCUUCCAUAGUAUAUAGUUA,0.00246 ± 0.0022

# — the supplement of paper PMC10338343
